# Screens as filed in PubChem BioAssay.
# KDM5B inhibitor: KDM5B demethylase inhibition; Q9UGL1; KDM5B demethylase, FDH-coupled NADH fluorescence (FDH is formaldehyde dehydrogenase); Potency, µM (titrated, usually from 57.7 µM), actives largely listed as inhibitors; hit rate 2.6% among 220,000; AID 1347165; active = well fitted inhibition curve with a large enough effect; inconclusive = small, poorly fitted or top-dose-only effect; inactive = no such curve, though single readings can be large or run the other way; note: potency is the fitted concentration of half-maximal effect; 0% is about no effect; nearly all actives have a fitted effect of over 70% in size
#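 Measured: NADH fluorescence change, 30 min, RT. System: KDM5BΔAP 200 nM final, H3K4me3 peptide, α-KG, Fe(II), ascorbate, NAD⁺ plus FDH, pH 7.5 HEPES. Compounds: titrated, 10 min pre-incubation with enzyme.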
# IP6K1 inh: blocks human inositol hexakisphosphate kinase 1. Q92551. IP6K1 kinase, ADP-Glo luminescence, 2 h; active compounds read low. activity change, % (series mostly up to about 58 µM). hit rate 0.81% among 140,000; in the data active = activity change below about -25%; note: % is set by controls: 0 for no effect and ±100 for the full control effect
#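 ADP-Glo luminescence measures ADP made by human IP6K1 during a 2 h RT reaction with ATP/IP6 (mix at 1.3 mM/130 uM); top library doses 57.5 and 19.1 uM final.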
# The depositor's hits bear a star; i = inactive; ? = inconclusive; nt = no result shown. A selection: hits, their analogues and other compounds. The true share with any hit is near 2.7%.
SMILES,KDM5B inhibitor,IP6K1 inh
Cn1cc(NC(=O)C2CC(=O)N(c3n[nH]c4cccc(F)c34)C2)cn1 (stereo unspecified),i,7
CN(C)C(=O)c1ccc2oc(-c3cccnc3)nc2c1,nt,2
COCCn1cnc2ccc(-c3cccnc3OC)nc2c1=O,40µM*,11
Cc1ccc(NC(=O)c2cc(=O)c3ccc(C)c(C)c3o2)cc1,i,nt
Cc1ccc(Nc2nc(C(=O)OCC(=O)c3ccc(C)cc3)cs2)cc1,i,nt
COCCOC(=O)C1=C(C)NC(C)=C(C(=O)OC(C)C)C1c1cccc([N+](=O)[O-])c1 (stereo unspecified),nt,26
Cc1ccc2c(=O)cc(C(=O)Nc3ccc(S(N)(=O)=O)cc3)oc2c1,i,nt
Cn1cc(-c2cnc3[nH]cc(CC(=O)Nc4ccc(N5CCOCC5)cc4)c3c2)cn1,?,-18
O=C(c1cnc2ccccn2c1=O)N1CC(=O)N(C2CCCCC2)CC(OCc2ccccc2)C1 (stereo unspecified),32µM*,15
COc1ccc(-c2nccn3cc(C(=O)NCc4nc5ccccc5n4C)nc23)cc1,7.9µM*,16
Cc1ccc(C(=O)NC(c2ccc(Cl)cc2)C2CC2)cc1 (stereo unspecified),i,nt
O=c1c(Cl)c(Oc2cccc(OCC(F)(F)F)c2)cnn1-c1ccc(C(F)(F)F)cn1,i,nt
Cc1cnc(C2CCC2)n1CC1CCCN(C(=O)CC2CCCCC2)C1 (stereo unspecified),nt,-5
Cc1cc(C)c2nc(-c3ccccc3)c(C)c(C(=O)O)c2c1,i,nt
CCCOc1ccc(C(=O)Nc2cccc3ccc(C)nc23)cc1,i,nt
Cc1noc(-c2ccncc2)c1C(=O)NCCCCc1ccccc1,i,-1
Cc1noc(-c2cccc(F)c2)c1C(=O)NCc1ccc2c(c1)OCO2,i,-8
COc1cc(C(=O)NC2CCN(c3cc(-c4cccs4)[nH]n3)C2)cc(OC)c1OC (stereo unspecified),?,-10
O=C(NCC1CC1)c1ccc2c(c1)C1(CCN(CC3CC3)C1)CN2Cc1ccccc1 (stereo unspecified),28µM*,11
Nc1nc2c(c(=O)[nH]1)CCN(C(=O)CC(c1ccccc1)c1ccco1)C2 (stereo unspecified),18µM*,16
CN(C)C[C@@H]1CN(c2ncccn2)C[C@H]1NS(=O)(=O)c1cccnc1,25µM*,2
O=C(NCc1ccc(Cl)cc1)c1noc(-c2ccc3c(c2)OCO3)n1,?,-3
Cn1c(CNC(=O)c2ccc3nccn3c2)nc2cc(C(F)(F)F)ccc21,20µM*,0
COC[C@@H]1CN(c2cnccn2)C[C@H]1C(=O)NCCc1cccnc1,25µM*,8
Cc1ccccc1C(=O)N1CCc2nc3cc[nH]n3c(=O)c2C1,28µM*,4
SMILES,KDM5B inhibitor,IP6K1 inh
CCCOc1nccnc1NC1CCN(C(=O)NCc2ccco2)CC1,25µM*,-3
COc1cccc(CNC(=O)CN(C(=O)C2=C(C)OCCS2)c2ccc(Cl)cc2)c1OC,i,nt
O=C1COc2ccc(-c3csc(Nc4cccc(Br)c4)n3)cc2N1,i,nt
O=C(Cc1ccccc1F)N1CC(Oc2ccc(-c3noc(-c4cccnc4)n3)cc2)C1,?,4
COCCNC(=O)c1ccc2c(c1)OCCN(c1ccccc1)C2,i,-5
CCCn1nc(C(=O)N2CC(C(=O)N3CCOCC3)Oc3ccccc32)c2ccccc2c1=O (stereo unspecified),i,nt
Cc1cc(C)cc(CN2CCCCC23Cc2ccccc2CNC3=O)c1 (stereo unspecified),i,-10
CC(C)NC(=O)c1noc(-c2ccc[nH]c2=O)n1,i,10
Fc1ccc(CN2CCCC3(CCN(c4cnccn4)C3)C2)cc1F (stereo unspecified),28µM*,-2
CC(=O)N(Cc1cccnc1)c1nc2ccc(F)cc2s1,i,-2
Oc1c(Br)cc(Cl)cc1Cc1cc(Cl)cc(Br)c1O,i,nt
CN(C(=O)c1cccc(Cl)c1)C1CCCc2ccccc21 (stereo unspecified),i,-7
O=S(=O)(N[C@H]1CO[C@H]2[C@@H]1OC[C@@H]2Nc1nccc(-c2cccs2)n1)c1cccs1,22µM*,3
N#CCCCSc1ccc2c(c1)OCCCO2,i,nt
O=c1c2nc(Nc3ccccc3)ccc2ncn1-c1cccnc1,nt,10
COc1ccc(C2Cn3nnc(-c4noc(-c5ccsc5)n4)c3CO2)cc1 (stereo unspecified),i,13
C[C@@H]1C(=O)O[C@H]2[C@H]1CC[C@@]1(C)Cc3sc(NC(=O)c4ccncc4)nc3[C@@H](C)[C@H]21,?,-11
Cc1nc(-c2ccccc2)n(Cc2cc(=O)n3ccccc3n2)c(=O)c1CCO,22µM*,11
Cc1ccc(C(=O)Nc2cccn3nc(C4CCC4)nc23)cc1C,?,17
